The list is not random: actives were taken first. Their share in the collection is about 3.4%.
NPSR antagonist – blocks cAMP signaling of the human neuropeptide S receptor. Q6W5P4. CHO-NPSR cells, cAMP TR-FRET, antagonist mode. Potency, µM (top dose mostly 38.3 µM), inactives show at the top dose activity change, negative = inhibition, hits mostly inhibitors. 1% of 220,000 active. AID 1461; further: potency means the concentration at half of the fitted maximal effect; on the % scale 0 is the no-effect control and ±100 the full control effect; nearly all actives have a fitted effect of over 50% in size
Target sequence (Q6W5P4 whole entry, looked up): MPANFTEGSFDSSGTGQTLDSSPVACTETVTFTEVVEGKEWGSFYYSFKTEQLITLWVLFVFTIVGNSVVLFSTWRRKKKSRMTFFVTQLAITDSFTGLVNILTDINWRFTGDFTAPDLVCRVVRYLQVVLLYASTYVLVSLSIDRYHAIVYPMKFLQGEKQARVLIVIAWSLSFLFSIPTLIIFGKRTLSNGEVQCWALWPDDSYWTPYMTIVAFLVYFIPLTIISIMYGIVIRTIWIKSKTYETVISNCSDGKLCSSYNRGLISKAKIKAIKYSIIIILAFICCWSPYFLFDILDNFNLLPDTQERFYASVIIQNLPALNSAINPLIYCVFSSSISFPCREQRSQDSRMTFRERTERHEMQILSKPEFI
HttQ103 aggreg – reduces HttQ103-GFP aggregates in PC12 cells; 1.1% of 220,000 active; AID 1688; Potency, µM (top dose mostly 46.1 µM), without a hit: top-dose activity change, negative = inhibition, usual class: inhibitors; PC12 HttQ103-GFP aggregates, Acumen cytometry, 40 h; further: potency means the concentration at half of the fitted maximal effect; on the % scale 0 is the no-effect control and ±100 the full control effect; nearly all actives have a fitted effect of over 60% in size
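Using laser scanning cytometry, GFP-positive aggregates were counted after lysis of PC12 cells induced with 100 nM tebufenozide to express HTT exon 1 Q103–GFP. Compounds were tested in titration.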
HTT cytoprotect – protects HTT-Q103 PC12 cells, measured by ATP; PC12 HTT-Q103 induced, cytoprotection, ATP luminescence, 40 h; 0.14% of 230,000 active; Potency, µM (doses to about 56.4 µM), for the others: cytoprotection (ATP increase), usual class: activators; further: potency means the concentration at half of the fitted maximal effect; % of control where 0% means no effect; nearly all actives have a fitted effect of over 45% in size
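Readout: ATPlite luminescence (ATP level). Model: stable PC12, inducible Htt exon1 Q103-GFP. Inducer: tebufenozide, 100 nM final. Compounds: dose series. No G418 in medium.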
IMPase Li inh – cell-permeable IMPase inhibitors with lithium potentiation; CHO-M1 cells, IP1 TR-FRET (IP-One), carbachol + lithium; Potency, µM (highest dose often 59.4 µM), without a hit: at the highest dose activity, negative = IMPase inhibition, actives largely listed as inhibitors; 0.35% of 210,000 active; AID 1457;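 further: IP1 builds up when IMPase is blocked and the TR-FRET signal falls; potency means the concentration at half of the fitted maximal effect; plate controls were basal vehicle for no effect and high inhibitor control for full effect; nearly all actives have a fitted effect of over 50% in size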
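CHO cells stably expressing M1 receptor (2000/well) were cultured 16–30 h, then exposed to compounds with a small lithium addition for 30 min at 37C. IP1 was measured by TR-FRET competition; AC50 from Hill fits.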
IMPase cell inh – IMPase inhibition in cells. CHO-M1 cells, IP1 accumulation, HTRF TR-FRET ratio. 120,000 tested, under 10 active. P97697. inhibition (IP1 accumulation), % at 46.1 µM; active means well fitted curve in the direction sought with a large enough effect in the signal ratio, not every such curve was filed as active; inconclusive means small, poorly fitted or top-dose-only effect, or a change in a side signal; inactive means no such curve, though single readings can be large or run the other way; the % refers to the signal ratio;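 further: cells stimulated with carbachol in lithium chloride buffer; plate controls were DMSO basal wells for no effect and reference inhibitor wells for full effect; higher means more IMPase inhibition seen as more IP1 and lower FRET ratio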
Target sequence (P97697 whole entry, looked up): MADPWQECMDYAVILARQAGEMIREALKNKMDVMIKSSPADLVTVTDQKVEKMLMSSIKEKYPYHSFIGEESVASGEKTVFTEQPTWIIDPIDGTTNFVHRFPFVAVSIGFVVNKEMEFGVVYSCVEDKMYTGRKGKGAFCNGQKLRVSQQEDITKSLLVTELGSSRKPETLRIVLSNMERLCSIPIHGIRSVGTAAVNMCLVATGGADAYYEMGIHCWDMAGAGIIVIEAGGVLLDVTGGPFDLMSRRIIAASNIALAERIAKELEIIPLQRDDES
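CHO-M1 cells (CHO stably expressing M1 receptor), compound up to 46 uM final, stimulated with carbachol (50 uM as added) in buffer with 50mM LiCl, pH 7.4, 30 min at 37C. Cytosolic IP1 read by TR-FRET; AC50 from Hill fits.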
PNC inhibitor – inhibitors of perinucleolar compartment assembly; 3.1% of 140,000 active; AID 2417; PC3M PTB-GFP, PNC prevalence imaging, 16 h; hits give low values; activity change (PNC), negative = inhibition, % at 10 µM;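 active means readout at or below -70, meaning at least 70% loss of cells showing the perinucleolar compartment, a nuclear body marking cancer cells; inconclusive means readout between -30 and a set limit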;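 further: plate controls were DMSO wells for no effect and camptothecin positive control wells for full effect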
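Read-out is percentage of cells bearing a perinucleolar compartment, from automated 20x imaging of fixed, Hoechst-stained PC3M PTB-GFP cells. Cells were seeded 4 h, then exposed 16 h to compound (23 nl of library stock) in duplicate plates.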
Active calls of the source: *; ? = inconclusive; . = no result shown; ! = not confirmed by another sample; [ ] = another dose, or the depositor's remark. Unless noted, the call rests on the fitted dose curve; in most records, active means well fitted curve in the direction sought with a large enough effect; inconclusive means small, poorly fitted or top-dose-only effect, or another doubt; inactive means no such curve, though single readings can be large; an effect the other way counts as inactive or inconclusive.

SMILES	NPSR antagonist	HttQ103 aggreg	HTT cytoprotect	IMPase Li inh	IMPase cell inh	PNC inhibitor
CCN(CC)C(=O)COc1ccc(/C(C)=N/Nc2ncc(Cl)cc2Cl)cc1	-5%	-9%[9.22 µM]	2%[10 µM]	.	.	.
Cc1ccc(/C=N/NC(=O)c2csc(C)c2)o1	-19%	19%	17%[10 µM]	12%	25	?
O=C(N/N=C/c1ccccc1O)c1cccc(C(F)(F)F)c1	4%	2.5µM*	.	-5%	.	-94*
Cc1cccc(NC(=O)c2c(NC(=O)c3ccco3)sc3c2CCC(C(C)(C)C)C3)c1 (stereo not drawn)	.	.	.	.	1	.
COc1ccc(C2C(C#N)=C(C)NC(C)=C2C(=O)OC(C)C)c(OC)c1 (stereo not drawn)	-21%	-12%	-46%	26%	.	.
COCCOC(=O)c1c(C)oc2ccc(OC(=O)c3ccco3)cc12	4%	-24%	.	-4%	.	44
COC(=O)Cn1c(=NC(=O)c2ccc(Cl)s2)sc2cc(C)ccc21	?	-13%	-1%[10 µM]	-27%	.	-119*
CCC(=O)Nc1cccc2ccccc12	-1%	12%[9.22 µM]	22%[10 µM]	1%	.	.
CCC(NC(=O)c1ccccc1O)c1ccccc1 (stereo not drawn)	-12%[46.1 µM]	-32%	11%[0.074 µM]	18%[38.3 µM]	4	-109*
CC(=O)[C@]1(O)Cc2c(O)c3c(c(O)c2[C@@H](O[C@H]2C[C@H](N)[C@H](O)[C@H](C)O2)C1)C(=O)c1c(O)cccc1C3=O	.	0.63µM*	-35%	31%	.	.
Cc1cc(C(=O)NCCC2=CCCCC2)c(C)o1	6%[46.1 µM]	?	-16%	14%[38.3 µM]	-10	-81*
Cc1ccc(C(=O)Nc2cccc(C(F)(F)F)c2)cc1NC(=O)c1csc(-c2ccncc2)n1	-32%	-5%[9.22 µM]	-14%[10 µM]	.	.	.
CCNc1ncc2nc(-c3cccc(C#N)c3)c(=O)n(CCC#N)c2n1	.	.	10%	-4%	.	.
Cc1cc(/C=N/NC(=O)Cn2c3ccccc3c(=O)c3ccccc32)c(C)n1-c1ccc(Cl)cc1	-3%	2%	-6%[1.9 µM]	-6%	10	-88*
Cc1ccc(Cn2c(=N)c(C#N)cc3c(=O)n4cccc(C)c4nc32)cc1	-15%	19%[9.22 µM]	29%[10 µM]	9%	.	.
Cc1cc(NC(=O)CN(C)C)c([N+](=O)[O-])cc1C	5%	9%	19%	-8%	.	.
COc1ccc(Br)cc1C(C[N+](=O)[O-])c1c(N)n(C)c(=O)n(C)c1=O (stereo not drawn)	-51%	4µM*	-79%[10 µM]	.	.	.
C[N+](C)(C)CCOP(=O)(O)OP(=O)([O-])OC[C@H]1O[C@@H](n2ccc(N)nc2=O)[C@H](O)[C@@H]1O	9%	15%	.	8%	.	-105*
O=C(Cn1nnc(-c2ccccc2F)n1)Nc1cccc2ncccc12	-21%[46.1 µM]	-3%	-28%[10 µM]	-31%[38.3 µM]	?	-82*
CCNc1ncc2nc(-c3ccc(Cl)cc3)c(=O)n(C3CC3)c2n1	.	.	-49%	5µM*	.	.
CC[C@H](C)C(=O)O[C@H]1CCC=C2C=C[C@H](C)[C@H](CC[C@@H]3C[C@@H](O)CC(=O)O3)[C@H]21	16µM*!	?	-14%[10 µM]	-12%	.	.
CCC1=C2CC[C@H]3C(=O)N(CC)C(=O)[C@H]3[C@H]2[C@@]2(Cc3ccccc3)C(=O)N(CC3CC3)C(=O)N2C1=O	.	.	-23%	3%	.	.
Clc1ccc(-c2ccc(-c3nn4c(-c5ccco5)nnc4s3)o2)cc1	.	.	2%[0.074 µM]	.	.	.
Cc1ccc2c(C(=O)N3CCN(c4ccccc4)CC3)cc(-c3cccnc3)nc2c1C	-48%	10µM*	1%[10 µM]	0%	.	.
CS(=O)(=O)N1CCCC(C(=O)NCc2ccccn2)C1 (stereo not drawn)	1%[46.1 µM]	0%	2%	-3%[38.3 µM]	-5	-110*
SMILES	NPSR antagonist	HttQ103 aggreg	HTT cytoprotect	IMPase Li inh	IMPase cell inh	PNC inhibitor
Nc1nc(Sc2c([N+](=O)[O-])cc(C(F)(F)F)cc2[N+](=O)[O-])n[nH]1	?	-8%[9.22 µM]	-30%[10 µM]	.	.	.
CCOCCn1c(COc2ccccc2)nc2ccccc21	-6%[46.1 µM]	7%	-12%	7%[38.3 µM]	-6	5
Cc1cccc(C)c1NC(=O)N1C2CCCC1CC(NC(=O)C(C)(C)C)C2 (stereo not drawn)	-2%[46.1 µM]	4%	-14%[10 µM]	-1%[38.3 µM]	13	-96*
COc1ccccc1OC(=O)CCN1c2ccccc2Sc2ccccc21	-18%	3%	20%[10 µM]	-1%	.	-18
CCCCCn1c(CN2CCN(CCO)CC2)nc2c1c(=O)n(C)c(=O)n2C	1%[46.1 µM]	10%	10%	19%[38.3 µM]	-3	6
COC(=O)c1sc(S(=O)(=O)NCc2cccs2)c(C(=O)OC)c1C	-18%[46.1 µM]	-9%	5%[10 µM]	18%	4	-111*
COc1ccc(Cl)cc1N(C)C(=O)CCc1nc(-c2ccc(C)cc2)no1	?	?	-38%	25%[38.3 µM]	0	-1
c1ccc2c(N3CCNCC3)nc(-c3ccc4c(c3)OCO4)nc2c1	.	.	26%	-4%	.	.
NC(N)=N[C@H](CCC(=O)O)C(=O)O	.	.	4%[1.9 µM]	.	5	.
CCOc1ccc(C2C([N+](=O)[O-])=C(C)N(C)C(=O)N2C)cc1OC (stereo not drawn)	-16%	22%[9.22 µM]	7%[10 µM]	11%	.	.
CCc1nc(SCC(=O)NCCc2ccccc2)c2oc3ccccc3c2n1	-28%[46.1 µM]	3%	-21%	1%[38.3 µM]	6	3
O=C(c1ccc(C(F)(F)F)cc1)N1CCC(=O)N(C(COCc2ccccc2)Cc2ccccc2)CC1 (stereo not drawn)	-23%	6%	.	16%	.	-19
Cc1cccc(N=c2oc3cc(O)ccc3cc2C(N)=O)c1	-13%[46.1 µM]	8.9µM*	-40%	10%[38.3 µM]	5	14
COC(=O)c1[nH]c2c(c1C)C(=O)CC(c1ccccc1)C2 (stereo not drawn)	27%[46.1 µM]	12%	-68%[10 µM]	15%[38.3 µM]	4	-111*
COc1ccc(-c2[nH]c(-c3ccc(Cl)cc3)nc2SCC(=O)Nc2nccs2)cc1	-23%	-2%	.	14%	.	2
O=c1cnn([C@@H]2O[C@H](CO)[C@@H](O)[C@H]2O)c(=O)[nH]1	19%	-9%	.	-8%	.	-111*
O=c1[nH]c(CSc2nc(-c3ccc(F)cc3)cs2)nc2ccccc12	0%	4%	16%[10 µM]	-1%	.	-116*
Cc1cc(C(=O)CSc2nc(N)cc(=O)[nH]2)c(C)n1CCc1ccc(F)cc1	-21%[46.1 µM]	?	-48%	12%[38.3 µM]	4	?
CCCCC1C(=O)N(c2ccccc2)N(c2ccc(O)cc2)C1=O (stereo not drawn)	.	.	2.2µM*	12%	.	.
COC(=O)Nc1nc(-c2ccccc2)c(C(=O)c2ccc(Cl)cc2)s1	?	8%	-81%[10 µM]	26%[38.3 µM]	-6	-102*
COC(=O)c1ccc([C@H]2C=C(C(=O)O)O[C@@H](OCc3ccc(CO)cc3)C2)cc1	17%	-1%[9.22 µM]	-8%[10 µM]	.	.	.
CC1(C)COC(c2cc([N+](=O)[O-])ccc2Cl)=N1	1%[46.1 µM]	-11%	-9%	1%[38.3 µM]	0	8
CCS(=O)(=O)c1ccc(Sc2nncn2C)c([N+](=O)[O-])c1	3%	11µM*	-165%	6%	.	.

Screens: PubChem, National Center for Advancing Translational Sciences (NCATS)
